We go through five compounds from PubChem BioAssay (NCI).

Some test systems named below: NCI-H23 lung; NCI-H226 lung; NCI-H322M lung; HOP-62 NSCLC; NCI-H460 lung; HOP-92 NSCLC; NCI-H522 lung; A549/ATCC NSCLC; 786-0 renal; COLO 205 colon; DU-145 prostate; MALME-3M melanoma; MDA-MB-231 breast; RXF 393 renal; SF-268 CNS; SF-295 CNS; SF-539 CNS; UACC-257 melanoma; M14 melanoma; K-562 leukemia.
Common to all, as to test: NCI-60 one-dose screen, 48 h (100 = growth as untreated, 0 = no growth, -100 = all killed)
Conditions in all cases: 10 µM unless noted

Several values for one entry are separate records, joined by “and”; a condition that tells them apart may be missing. Equal entries are not always repeated. About 83,000 compounds went through this panel and 20% of them were active in at least one assay; those are over-represented in the sample as a whole.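 Assay: single dose, 48 h. Readout: percent growth (0 = no net growth; negative = cell death). Active: <10.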 Activity calls are given as the source filed them.

Consider `CC1=NN(c2ccccc2)C(=O)C1C(=O)c1ccccc1` (centres undefined), for which the growth with NCI-H23 lung is 98.2% (inactive); in the experiment with NCI-H226 lung, 92.6% (inactive); in the experiment with NCI-H322M lung, 110% (inactive); with HOP-62 NSCLC, 111% (inactive); in the experiment on NCI-H460 lung, 108% (inactive); in the experiment on HOP-92 NSCLC it was 78.4% (inactive). In addition, the growth in the experiment with NCI-H522 lung was 98.5% (inactive); in the experiment on A549/ATCC NSCLC, 91.5% (inactive); with 786-0 renal it was 101% (inactive); in the experiment with COLO 205 colon, 106% (inactive); with DU-145 prostate it was 103% (inactive); with MALME-3M melanoma, 97.6% (inactive). Moreover, the growth is 97.1% (inactive) in the experiment with MDA-MB-231 breast; 140% (inactive) in the experiment with RXF 393 renal; 95.4% (inactive) in the experiment with SF-268 CNS; 97.7% (inactive) in the experiment with SF-295 CNS; 116% (inactive) with SF-539 CNS; 94.3% (inactive) with UACC-257 melanoma. Also, the growth in the experiment on M14 melanoma was 104% (inactive).
Regarding `O=[N+]([O-])c1ccc(Oc2ccccc2)cc1`, the growth with NCI-H23 lung is 95.7% (inactive) and 105% (inactive); in the experiment with NCI-H226 lung, 103% (inactive); in the experiment on NCI-H322M lung, 104% (inactive) and 111% (inactive); in the experiment on HOP-62 NSCLC it was 106% (inactive) and 95.9% (inactive); in the experiment with NCI-H460 lung it was 103% (inactive) and 102% (inactive); in the experiment with HOP-92 NSCLC, 48.8% (inactive) and 77.1% (inactive). The growth in the experiment on NCI-H522 lung is 108% (inactive) and 103% (inactive); in the experiment with A549/ATCC NSCLC it was 104% (inactive) and 89.5% (inactive); in the experiment on 786-0 renal it was 103% (inactive) and 106% (inactive); in the experiment with COLO 205 colon, 109% (inactive) and 110% (inactive); with DU-145 prostate, 117% (inactive) and 127% (inactive); in the experiment with K-562 leukemia it was 118% (inactive) and 123% (inactive). For the same compound, the growth was 106% (inactive) and 124% (inactive) in the experiment with MALME-3M melanoma; 109% (inactive) and 136% (inactive) in the experiment with MDA-MB-231 breast; 117% (inactive) and 118% (inactive) in the experiment with RXF 393 renal; 106% (inactive) and 99.4% (inactive) in the experiment with SF-268 CNS; 95.4% (inactive) and 121% (inactive) in the experiment on SF-295 CNS; 104% (inactive) and 98.1% (inactive) with SF-539 CNS. In addition, the growth is 108% (inactive) and 91.7% (inactive) in the experiment with UACC-257 melanoma; 98.6% (inactive) and 108% (inactive) with M14 melanoma.
As for `N#CC(C#N)=C/C=C/c1cccc([N+](=O)[O-])c1`, the growth in the experiment with NCI-H23 lung was 19.4% (inactive) and -19.3% (active); in the experiment with NCI-H226 lung, 21.8% (inactive) and -24.7% (active); in the experiment on NCI-H322M lung, 59.9% (inactive) and 26.4% (inactive); in the experiment with HOP-62 NSCLC, -4.35% (active) and -23.7% (active); in the experiment with NCI-H460 lung it was -7.92% (active) and -72.3% (active); with HOP-92 NSCLC, 23.3% (inactive). Also, the growth was -55.5% (active) and -70.5% (active) in the experiment with NCI-H522 lung; 34.1% (inactive) and 10.2% (inactive) in the experiment on A549/ATCC NSCLC; 26.2% (inactive) and -22.1% (active) in the experiment with 786-0 renal; 1.24% (active) and -26.8% (active) in the experiment on COLO 205 colon; -26.8% (active) and -24.1% (active) in the experiment on DU-145 prostate; 7.22% (active) and 3.61% (active) with K-562 leukemia. Also, the growth with MALME-3M melanoma is 7.87% (active); in the experiment with MDA-MB-231 breast it was 9.84% (active) and 8.38% (active); in the experiment with RXF 393 renal, -68.9% (active) and -73.5% (active); with SF-268 CNS it was 6.01% (active) and -8.99% (active); in the experiment with SF-295 CNS, 37.1% (inactive) and -41.1% (active); with SF-539 CNS, 8.63% (active) and 4.54% (active). Moreover, the growth in the experiment on UACC-257 melanoma is -32% (active) and -64.4% (active); with M14 melanoma, -37.1% (active) and -74.9% (active).
In the case of `Cn1c(=O)n(-c2ccc(C(C)(C)C#N)cc2)c2c3cc(-c4cnc5ccccc5c4)ccc3ncc21`, the growth in the experiment on NCI-H23 lung is 7.45% (active) and 15.4% (inactive); in the experiment with NCI-H226 lung, 7.02% (active) and 9.42% (active); with NCI-H322M lung it was 1.14% (active) and -0.589% (active); in the experiment with HOP-62 NSCLC it was 1.69% (active) and 3.34% (active); in the experiment with NCI-H460 lung it was 3.03% (active) and -9.04% (active); with HOP-92 NSCLC, -4.42% (active). Further, the growth in the experiment on NCI-H522 lung was 2.87% (active) and -9.46% (active); in the experiment with A549/ATCC NSCLC, 0.549% (active) and -9.22% (active); in the experiment with 786-0 renal, 0.54% (active) and -4.76% (active); in the experiment with COLO 205 colon, -25% (active) and -3.99% (active); in the experiment with DU-145 prostate it was 15.3% (inactive) and 6.2% (active); in the experiment with K-562 leukemia it was 10.2% (inactive) and 10.6% (inactive). Besides, the growth in the experiment with MALME-3M melanoma was -14.1% (active) and -14.8% (active); in the experiment on MDA-MB-231 breast, 19.3% (inactive) and 20% (inactive); in the experiment on RXF 393 renal, -22.6% (active) and -17.3% (active); in the experiment with SF-268 CNS, 11.2% (inactive) and 7.46% (active); with SF-295 CNS, -20.4% (active) and -4.51% (active); in the experiment with SF-539 CNS it was -30.1% (active) and -17.4% (active). Further, the growth was -9.78% (active) and -14.4% (active) with UACC-257 melanoma; 7.18% (active) and 0.962% (active) in the experiment with M14 melanoma.
Take `CNC(=O)c1cccc(-c2ccc3c(N4CCOC[C@@H]4C)nc(N4CCOC[C@@H]4C)nc3n2)c1`: the growth is 18.3% (inactive) and 10.2% (inactive) in the experiment on NCI-H23 lung; -11.5% (active) and -2.84% (active) in the experiment with NCI-H226 lung; 6.83% (active) and -14.6% (active) in the experiment with NCI-H322M lung; -3.27% (active) and -14.6% (active) in the experiment on HOP-62 NSCLC; 11.4% (inactive) and 9.46% (active) in the experiment on NCI-H460 lung; -25.3% (active) and -21.5% (active) in the experiment with HOP-92 NSCLC. For the same compound, the growth was 10.4% (inactive) and -11.1% (active) with NCI-H522 lung; 4.83% (active) and -7.57% (active) with A549/ATCC NSCLC; 0.967% (active) and -5.74% (active) with 786-0 renal; 4.53% (active) and -11.4% (active) in the experiment with COLO 205 colon; 12.2% (inactive) in the experiment on DU-145 prostate; 25.3% (inactive) and 12.6% (inactive) with K-562 leukemia. Also, the growth in the experiment with MALME-3M melanoma was -32.1% (active) and -46.6% (active); in the experiment with MDA-MB-231 breast, 6.14% (active) and 4.21% (active); with RXF 393 renal, -28.8% (active) and -33.9% (active); in the experiment with SF-268 CNS, 9.04% (active) and 13.7% (inactive); in the experiment on SF-295 CNS, -37.4% (active) and -36.6% (active); with SF-539 CNS, -26.5% (active) and -40.2% (active). The growth was -21.2% (active) and -25.5% (active) in the experiment with UACC-257 melanoma; -3.53% (active) and -5.57% (active) in the experiment on M14 melanoma.
